Calb FLC: affects C. albicans growth with fluconazole. growth inhibition, % (test concentration not listed). hit rate 0.57% among 300,000. AID 1979. C. albicans CaCi-2 (fluconazole-resistant clinical isolate) + fluconazole, Alamar Blue growth, 48 h;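 active = growth inhibition above about 58% in most replicates, limit read from the data, passing the limit was not always enough; inconclusive = exactly half the replicates above a set limit; inactive = most replicates below a set limit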;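 note: all wells also contain fluconazole at 8 µg/ml as a sub-toxic cotreatment; 0% = median of DMSO wells and 100% = median of geldanamycin control wells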
PP5 inh: inhibitors of human protein phosphatase 5 (PP5). inhibition, % at 6.7 µM. P53041. hit rate 0.18% among 320,000. purified PP5c, OMFP substrate fluorescence;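 active = inhibition above the campaign's mean inhibition across all tested compounds plus 3 SD, cut at about 9.5% in these data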;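 note: 0% = DMSO only and 100% = 100 µM cantharidin control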
Beta cell apopt: beta cell apoptosis inhibition; protection from apoptosis, % (test concentration not listed); INS-1E cytokine-induced death, ATP luminescence, 48 h; percent of positive-control rescue, neutral wells zero; hit rate 0.8% among 300,000;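 active = Every replicate reaches about 75%, or at least half do and their mean reaches it too, limit read from the data; inconclusive = At least half of replicates reach the limit but their mean does not; inactive = Under half of replicates reach the limit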;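 note: 0% = cytokine-treated negative control wells and 100% = positive control rescue; higher means more ATP so stronger rescue from cytokine killing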
PP1 counter: counter-screen for PP5 inhibitors: inhibitors of human PP1-alpha; inhibition, % at 6.7 µM; P62136; purified PP1alpha, OMFP fluorescence; AID 2235; hit rate 0.9% among 320,000;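 active = inhibition above the mean inhibition of all tested compounds plus 3 SD, computed separately for each screening campaign, cut at about 15% in these data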
CSC inhib: cancer stem cell inhibition | AID 2717 | cancer stem cell-like cells viability, luminescence | inhibition, % at 7.5 µM | hit rate 1.1% among 300,000; in the data active = inhibition above about 75%; inconclusive = no clear call, values can overlap the other calls; tested in HMLE shEcad cells
Mdm2-MdmX inh: human Mdm2/MdmX binding inhibition. O15151+Q00987. SaOS-2 split-luciferase Mdm2/MdmX complementation, luminescence. inhibition, % at 8 µM. hit rate 3% among 330,000;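 active = inhibition of at least 50% at 8 µM in the primary screen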
Target sequence (O15151 whole entry, looked up): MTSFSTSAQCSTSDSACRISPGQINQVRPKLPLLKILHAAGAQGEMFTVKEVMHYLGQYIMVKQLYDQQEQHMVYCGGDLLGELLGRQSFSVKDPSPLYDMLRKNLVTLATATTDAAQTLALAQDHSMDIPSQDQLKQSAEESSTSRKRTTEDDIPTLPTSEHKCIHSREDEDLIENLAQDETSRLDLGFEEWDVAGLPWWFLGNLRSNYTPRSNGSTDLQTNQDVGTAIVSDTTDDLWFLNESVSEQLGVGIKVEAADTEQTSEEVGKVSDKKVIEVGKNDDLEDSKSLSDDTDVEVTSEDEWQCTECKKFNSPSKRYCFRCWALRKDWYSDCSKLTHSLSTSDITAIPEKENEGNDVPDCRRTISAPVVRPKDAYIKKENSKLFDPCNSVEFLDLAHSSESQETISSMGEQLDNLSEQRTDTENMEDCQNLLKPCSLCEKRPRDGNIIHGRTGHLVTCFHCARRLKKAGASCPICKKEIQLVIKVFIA
Target sequence (Q00987 whole entry, looked up): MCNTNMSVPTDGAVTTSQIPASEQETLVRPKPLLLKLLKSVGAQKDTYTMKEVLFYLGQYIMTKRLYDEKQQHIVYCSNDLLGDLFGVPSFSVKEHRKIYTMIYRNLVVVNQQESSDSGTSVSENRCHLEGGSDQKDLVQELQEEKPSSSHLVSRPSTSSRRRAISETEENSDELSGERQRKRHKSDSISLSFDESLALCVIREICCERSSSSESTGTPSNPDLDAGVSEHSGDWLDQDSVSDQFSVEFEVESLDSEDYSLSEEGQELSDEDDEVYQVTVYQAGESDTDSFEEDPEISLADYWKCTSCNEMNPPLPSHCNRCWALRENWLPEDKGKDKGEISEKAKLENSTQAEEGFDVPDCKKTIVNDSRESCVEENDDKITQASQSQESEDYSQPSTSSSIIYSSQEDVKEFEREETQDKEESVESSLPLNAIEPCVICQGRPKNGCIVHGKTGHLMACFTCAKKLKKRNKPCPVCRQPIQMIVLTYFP
Mdm2-MdmX conf: confirmation of human Mdm2/MdmX interaction inhibitors | shares compounds with Mdm2-MdmX inh | Mdm2-MdmX binding, luminescent assay | inhibition, % at 8 µM | hit rate 55% among 10,000 | AID 489028; in the data active = inhibition above about 40%
Full FLuc ctr: counter-screen for Mdm2/MdmX inhibitors: full-length luciferase; shares compounds with Mdm2-MdmX inh; SaOS-2 full-length luciferase counterscreen, luminescence; inhibition, % at 8 µM; hit rate 77% among 6,200;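 active = mean inhibition at 8 µM reaching about 37%, which flags the compound as non-specific, limit read from the data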;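 note: p53-null SaOS-2 cells with luciferase driven by a doxycycline-inducible promoter; compound on cells about two nights before reading with doxycycline added after day one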
Active calls of the source: *; ? = inconclusive; · = no result given. Compounds with a hit are over-represented: about 4.9% of the library has one in this group of screens.

SMILES	Calb FLC	PP5 inh	Beta cell apopt	PP1 counter	CSC inhib	Mdm2-MdmX inh	Mdm2-MdmX conf	Full FLuc ctr
Cc1ccc(-c2nc(-c3ccc(Cl)cc3)sc2CC(=O)O)c(C)c1	68	2	-7	-2	·	-4	·	·
CCn1c(Oc2ccccc2F)nc2c1c(=O)n(C)c(=O)n2C	7	1	-14	-3	-8	68*	66*	23
COc1ccc2c(c1)-c1c(ssc1=S)C(C)(C)N2S(=O)(=O)c1ccc(C)cc1	-1	-1	2	-3	66	58*	46*	61*
CC(C)C(NC(=O)c1ccc(C(C)(C)C)cc1)C(=O)Nc1cccc(S(N)(=O)=O)c1 (stereo not drawn)	8	3	7	-5	1	8	·	·
COc1ccc2cc(S(=O)(=O)N3CCCC3)ccc2c1	-4	2	·	-5	4	24	·	·
C[N+]1(C2CCC3CCCC2C3O)CCCCC1 (stereo not drawn)	-10	3	0	2	·	-10	·	·
CCOc1ccc(/C=N/NC(=O)c2c(-c3ccccc3)noc2C)cc1	-10	5	-5	8	-10	15	·	·
CCc1ccc(NC(=O)CSc2nc3ccccc3c(=O)n2CCCC(=O)N2CCCC2)cc1	3	-2	·	1	40	52*	49*	42*
Cc1ccc2c(C)nc(Nc3nc(CSc4nc5ccccc5[nH]4)cc(=O)[nH]3)nc2c1	?	0	90*	1	61	59*	58*	32
Cc1ccc(C(=O)c2ccccc2C(=O)OCC(=O)Nc2ccc(SC(F)F)cc2)cc1	-2	-2	1	-1	-3	24	·	·
COc1ccc(C(C(=O)NC2CCCC2)N(C(=O)c2snc(-c3ccc(F)cc3)c2N)c2ccccc2)cc1 (stereo not drawn)	?	0	2	-2	10	29	·	·
Cc1nccn1-c1ccc(C=O)cc1	-2	-1	-5	-2	-10	4	·	·
CC(C)(C)SCCNS(=O)(=O)c1ccc(C#N)cc1	0	-1	-7	0	-12	28	·	·
Cc1ccccc1C(=O)O/N=C(\N)Cc1cccs1	10	2	·	-2	-4	100*	92*	115*
Cc1cc(=O)oc(C)c1C(=O)Nc1ccc(N(C)C)cc1	3	0	·	-3	-12	9	·	·
CCCN1CCC(NCc2cn(C)nc2-c2ccc(Oc3ccccc3)cc2)CC1	0	0	4	-2	6	65*	65*	56*
O=C(NCCc1ccccc1)C1CCCN1C(=O)Nc1ccc(Cl)cc1 (stereo not drawn)	-2	0	-4	-3	-24	16	·	·
Cc1nn(Cc2ccc(Cl)cc2Cl)c(C)c1NC(=O)CCl	0	-1	-9	1	-6	78*	92*	62*
COc1ccccc1C(CCNCc1ccc(N(C)C)cc1)c1ccc(OC(C)C)cc1 (stereo not drawn)	0	1	114*	16*	103*	97*	58*	57*
CN1CCCC(CN2c3ccccc3Sc3ccccc32)C1 (stereo not drawn)	·	1	·	-1	5	51*	19	·
COc1cc(C2c3c(n[nH]c3C)C(=O)N2c2ccc(C)cc2)ccc1O (stereo not drawn)	8	3	4	-1	-6	69*	72*	51*
Cc1ccc(C(O)(c2ccccc2)c2ccccc2C(C)N(C)C)c(C)c1 (stereo not drawn)	37	2	-13	-1	21	62*	25	·
Cc1nn(Cc2ccc(Cl)cc2Cl)c(Cl)c1/C=N/NC(=O)CNc1cccc(C(F)(F)F)c1	-9	1	20	-3	26	84*	-1	·
CCOC(=O)N1CCN(CC(=O)Nc2ccc([N+](=O)[O-])cc2C(=O)Nc2ccccc2F)CC1	9	1	14	-5	17	33	·	·
CC(=O)NC(c1ccccc1)c1cc([N+](=O)[O-])c2cccnc2c1O (stereo not drawn)	6	3	37	6	120*	63*	67*	50*
SMILES	Calb FLC	PP5 inh	Beta cell apopt	PP1 counter	CSC inhib	Mdm2-MdmX inh	Mdm2-MdmX conf	Full FLuc ctr
COc1nnc(-c2ccc(N3CCCCC3)c(NC(=O)C3CCCCC3)c2)c2ccccc12	?	0	79*	-1	33	90*	29	·
COc1ncccc1-c1nnn(-c2ccc(C)cc2)n1	-3	3	·	-7	-9	-131	·	·
COc1cc(C#N)c(NC(=S)N2CCOCC2)cc1OC	-2	-1	-5	5	-1	13	·	·
CCCCCCCC[n+]1cccc2c3ccccc3ccc21	102*	-3	108*	4	32	86*	84*	23
CCN(CC)Cc1ccc(NC(=O)c2sc3cc(Cl)ccc3c2Cl)cc1	103*	2	1	13	101*	55*	21	·
COc1ccc(C2=NN(C(=O)c3ccco3)C(c3cc4ccccc4nc3Cl)C2)cc1 (stereo not drawn)	7	1	4	-6	-17	82*	8	·
CC(C)(c1ccccc1)c1ccc(OCCCNCCO)cc1	·	2	·	1	5	54*	37	·
O=[N+]([O-])c1ccc(NC(=S)NCCc2ccc(F)cc2)cc1	?	6	76*	2	2	86*	63*	86*
O=C(NCC1CCCO1)c1c(O)c2cccc3c2n(c1=O)CCC3 (stereo not drawn)	-2	0	2	-2	20	84*	58*	46*
C[C@@H]1CC=C[C@H]2[C@H]1C(=O)N(Cc1ccccc1)[C@H]2c1ccc(-c2ccc(F)cc2)cc1F	-14	4	3	7	39	28	·	·
COc1ccccc1NS(=O)(=O)c1cc(NC(=O)c2sccc2C)ccc1N1CCOCC1	5	1	33	-1	0	19	·	·
c1ccc(C2=Nn3c(nnc3-c3n[nH]c4c3CCC4)SC2)cc1	-6	3	·	4	-9	71*	51*	89*
CNC(=O)c1ccc(Nc2nnc(-c3ccc(C)c(S(=O)(=O)NCC4CCCO4)c3)c3ccccc23)cc1 (stereo not drawn)	31	2	5	0	-14	11	·	·
CC(C)N(Cc1ccccc1)C(=O)COC(=O)c1cnc(Cl)c(Cl)c1	·	·	5	·	·	63*	9	·
Cc1[nH]c2c(C)cccc2c1CCNC(=O)c1ccc2c(c1[N+](=O)[O-])C(=O)c1ccccc1C2=O	5	0	-7	9	50	75*	31	·
CC(C)S(=O)(=O)c1csc(NC(=O)Nc2cc(Cl)ccc2Cl)c1Cl	-24	4	22	-6	66	62*	38	93*
CCOC1=NN(c2ncc(C(F)(F)F)cc2Cl)C(=O)/C1=C/N(C)C	22	0	-7	-1	-5	70*	-7	·
COc1cccc(CN2CCNC(=O)C2CC(=O)NCc2cn3ccc(C)cc3n2)c1OC (stereo not drawn)	-4	0	-6	-1	-17	-13	·	·
COc1ccc(C(C(=O)NC2CCCC2)N(C(=O)c2snc(-c3ccc(F)cc3)c2N)c2ccc(OC)cc2)cc1 (stereo not drawn)	-9	1	15	6	-9	21	·	·
